Experimental data from publication PMC3218832.

Legend:
Experiment in all cases: protein binding microarray; high values mean tight binding
Settings in all cases: dsDNA, one strand shown
[1] = biological target: RELARELA (p65 homodimer) (Homo sapiens, UniProt Q04206 1-307)
[2] = biological target: p50p50 homodimer (Homo sapiens, UniProt P19838 7-356)
[3] = biological target: T1, p52p52 homodimer (Homo sapiens, UniProt Q00653 4-332)
T1 sequence: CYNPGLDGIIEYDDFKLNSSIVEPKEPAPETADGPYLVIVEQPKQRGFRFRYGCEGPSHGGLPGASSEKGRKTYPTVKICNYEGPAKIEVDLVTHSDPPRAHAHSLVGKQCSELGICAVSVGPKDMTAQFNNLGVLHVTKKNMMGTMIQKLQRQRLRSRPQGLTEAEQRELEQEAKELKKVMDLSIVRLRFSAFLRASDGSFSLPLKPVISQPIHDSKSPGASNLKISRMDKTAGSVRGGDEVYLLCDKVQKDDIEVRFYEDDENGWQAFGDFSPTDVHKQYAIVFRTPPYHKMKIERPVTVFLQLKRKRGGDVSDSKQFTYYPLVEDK

[4] = biological target: RELA (p65) subunit of heterodimer;p50 subunit (Homo sapiens;Homo sapiens, UniProt Q04206;P19838 1-307;7-356)
Sequence of RELA (p65) subunit of heterodimer;p50 subunit (Q04206 1-307, chain 1 of 2): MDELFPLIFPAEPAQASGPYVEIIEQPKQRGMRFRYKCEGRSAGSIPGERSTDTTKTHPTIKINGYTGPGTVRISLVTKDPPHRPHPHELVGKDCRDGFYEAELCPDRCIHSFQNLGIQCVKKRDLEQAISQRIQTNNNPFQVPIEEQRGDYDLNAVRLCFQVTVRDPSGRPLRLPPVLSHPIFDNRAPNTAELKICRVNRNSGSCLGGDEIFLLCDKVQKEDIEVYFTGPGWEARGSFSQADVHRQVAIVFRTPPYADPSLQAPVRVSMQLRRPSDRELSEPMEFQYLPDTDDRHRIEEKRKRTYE
Sequence of RELA (p65) subunit of heterodimer;p50 subunit (P19838 7-356, chain 2 of 2): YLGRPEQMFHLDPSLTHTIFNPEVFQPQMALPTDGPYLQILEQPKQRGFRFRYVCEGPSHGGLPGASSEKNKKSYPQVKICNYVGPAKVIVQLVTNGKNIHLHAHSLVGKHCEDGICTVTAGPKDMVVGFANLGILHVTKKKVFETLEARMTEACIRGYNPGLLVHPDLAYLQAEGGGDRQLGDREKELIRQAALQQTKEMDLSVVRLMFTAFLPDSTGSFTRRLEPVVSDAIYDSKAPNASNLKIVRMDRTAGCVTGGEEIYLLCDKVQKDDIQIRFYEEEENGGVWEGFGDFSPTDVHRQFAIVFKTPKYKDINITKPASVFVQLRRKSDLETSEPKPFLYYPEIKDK

[5] = biological target: RELA (p65) subunit of heterodimer;p52 subunit (Homo sapiens;Homo sapiens, UniProt Q04206;Q00653 1-307;4-332)
[6] = biological target: RELB subunit;p50 subunit (Homo sapiens;Homo sapiens, UniProt Q01201;P19838 120-401;7-356)
[7] = biological target: T2, RELB subunit;p52 subunit (Homo sapiens;Homo sapiens, UniProt Q01201;Q00653 120-401;4-332)
T2 sequence 1: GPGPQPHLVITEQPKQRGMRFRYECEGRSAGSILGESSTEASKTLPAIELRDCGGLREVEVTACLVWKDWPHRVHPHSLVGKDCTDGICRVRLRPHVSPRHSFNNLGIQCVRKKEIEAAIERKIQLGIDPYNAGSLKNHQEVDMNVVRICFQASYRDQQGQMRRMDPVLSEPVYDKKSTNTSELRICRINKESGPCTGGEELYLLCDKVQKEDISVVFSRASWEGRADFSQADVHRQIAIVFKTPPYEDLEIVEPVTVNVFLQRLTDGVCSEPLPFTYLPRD
T2 sequence 2: T1 sequence

[8] = biological target: C-Rel subunit;p50 subunit (Homo sapiens;Homo sapiens, UniProt Q04864;P19838 1-285;7-356)
[9] = biological target: T3, C-Rel subunit;p52 subunit (Homo sapiens;Homo sapiens, UniProt Q04864;Q00653 1-285;4-332)
T3 sequence 1: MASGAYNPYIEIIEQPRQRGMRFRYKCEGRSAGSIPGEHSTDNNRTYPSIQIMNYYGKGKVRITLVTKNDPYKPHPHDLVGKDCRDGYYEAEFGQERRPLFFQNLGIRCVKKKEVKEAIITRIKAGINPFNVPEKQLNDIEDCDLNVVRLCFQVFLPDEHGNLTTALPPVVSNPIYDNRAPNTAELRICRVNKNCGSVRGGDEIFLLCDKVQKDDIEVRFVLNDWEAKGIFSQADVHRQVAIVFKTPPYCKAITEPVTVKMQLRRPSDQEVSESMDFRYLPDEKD
T3 sequence 2: T1 sequence

Sequence of RELARELA (p65 homodimer) (Q04206 1-307): as the sequence (Q04206 1-307, chain 1 of 2) above
Sequence of p50p50 homodimer (P19838 7-356): as the sequence (P19838 7-356, chain 2 of 2) above

Sequence	binding signal [1] [z-score]	binding signal [2] [z-score]	binding signal [3] [z-score]	binding signal [4] [z-score]	binding signal [5] [z-score]	binding signal [6] [z-score]	binding signal [7] [z-score]	binding signal [8] [z-score]	binding signal [9] [z-score]
CAATGCACCCT	-0.473	-0.555	-0.333	-0.616	-0.779	-0.601	-0.639	-1	-0.653
GGAAACCTCCT	0.339	-1.26	-0.526	-0.425	-0.573	-1.02	-0.75	-0.436	-0.293
GAGTTGTTCCC	0.34	-0.415	-0.231	-0.188	-0.206	-0.327	-0.463	-0.00411	-0.104
GGGAAGCTCCC	1.42	0.219	1.52	1.07	1.16	0.839	0.35	0.354	0.716
CAAGTGGCCCT	-1.09	-1.71	-0.67	-0.961	-0.801	-0.596	-0.32	-1.14	-0.793
CAGGGCTCCCT	-0.815	-0.631	-0.475	-0.698	-0.717	-0.43	-0.477	-0.901	-0.708
GAATTTACCCT	0.959	0.984	0.839	0.86	0.817	0.602	0.504	0.6	0.479
GAGATTGCCCC	0.817	0.318	0.0909	0.951	0.468	0.435	0.366	1.1	0.621
AGATTGGTCCT	-0.38	-1.15	-0.549	-1.18	-0.788	-0.729	-0.656	-1.35	-0.852
AAAAGCCTCCT	-1.11	-1.28	-0.721	-0.959	-1.07	-1.23	-0.999	-1.5	-1.03
CAGGTCGCCCC	-0.367	-0.385	-0.232	-0.268	-0.328	-0.18	-0.126	0.016	-0.13
CAATGGGCCCC	-0.62	-0.565	-0.242	-0.699	-0.472	-0.379	-0.185	-0.565	-0.638
AAGTTAGTCCT	-0.0878	-1.56	-0.552	-1.02	-0.842	-1.03	-0.752	-1	-0.837
GAGTTCTTCCT	-0.0672	-1.52	-0.678	-0.535	-0.734	-0.845	-0.72	-0.764	-0.548
CGGGAGCTCCC	0.73	0.136	0.135	0.408	0.0305	0.0766	-0.106	-0.102	0.192
GAATACTCCCC	0.403	0.933	0.502	0.707	0.752	0.8	0.628	0.806	0.479
GAAAGGTTCCC	0.328	-0.486	-0.241	-0.184	-0.334	-0.203	-0.316	-0.141	-0.167
CAAATAGCCCC	0.081	0.839	0.425	0.413	0.823	0.524	0.621	0.331	0.543
AGATTACTCCT	-0.0935	-1.24	-0.548	-0.691	-0.875	-1.01	-0.843	-1.01	-0.848
AAAGGAACCCC	-0.25	0.367	0.122	0.18	0.127	0.118	0.351	0.41	0.175
CAGGAAACCCC	2.37	1.03	1.38	1.38	1.31	0.925	1.39	1.04	1.76
AAGTAGACCCT	-0.746	-0.785	-0.531	-0.711	-0.775	-0.737	-0.709	-1.17	-0.772
AGGAATGCCCT	1.19	-0.455	-0.376	-0.147	-0.196	-0.674	-0.494	-0.208	0.0938
CAAATGGTCCT	-0.0232	-1.33	-0.481	-1.22	-0.808	-0.726	-0.534	-1.3	-0.727
CAGTGGTCCCC	-0.00968	0.538	0.29	0.247	0.212	0.612	0.412	0.329	0.0114
CAGGGCCTCCC	-0.644	-0.933	-0.467	-0.699	-0.636	-0.64	-0.746	-0.529	-0.502
AAAGTTACCCT	-0.188	0.663	0.376	0.371	0.376	0.557	0.191	0.279	0.216
AAATACGCCCT	0.0178	-0.886	-0.502	-0.594	-0.758	-1.09	-0.751	-0.684	-0.592
CGATGACCCCT	-0.679	-0.0343	-0.125	-0.386	-0.154	-0.223	-0.0567	-0.665	-0.266
AGGAAAGTCCC	2.97	0.984	2.54	2.16	1.77	1.45	1.93	2.17	2.89
